Screens deposited in PubChem by several laboratories.
DAX1 inh: DAX1 (NR0B1) inhibition, primary screen; HEK293T StAR-luciferase reporter, SF-1/DAX-1 repression relief; inhibition, % at 6.8 µM; 1.1% of 370,000 active; AID 652010;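 active = inhibition above the mean over all tested compounds plus 3 SD, cut at about 3.6% in these data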;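 note: 0% = DAX-1 cells with DMSO and 100% = cells lacking DAX-1 with DMSO; higher inhibition means more luminescence from relief of DAX-1 repression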
hcDAF-12 act: activates DAF-12 receptor from parasite H. contortus; HEK293 hcDAF-12 lit1-tk-luc reporter, luminescence; 0% DMSO, 100% Δ7-dafachronic acid; AID 652067; 1.4% of 370,000 active; activation, % at 6.8 µM;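 active = activation above the mean of all tested compounds plus 3 SD, cut at about 5.5% in these data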;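 note: 100% = response to 3 µM Δ7-dafachronic acid high control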
ssDAF-12 act: S. stercoralis DAF-12 activation, primary screen | HEK293 ssDAF-12/GRIP1 lit1-tk-luc reporter, luminescence; % of 3 µM dafachronic acid response | activation, % at 6.8 µM | 1% of 370,000 active;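 active = activation above the mean over all tested compounds plus 3 SD, cut at about 0.9% in these data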;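 note: 0% = DMSO-only wells and 100% = 3 µM delta7-dafachronic acid wells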
hgDAF12 agonist: activates the H. glycines DAF-12 receptor ligand-binding domain. HEK293 GAL4-hgDAF12 UAS-luciferase reporter, agonist luminescence; normalized to butyrate control. activation, % at 6.8 µM. 1.8% of 370,000 active. AID 687014;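 active = activation above a cutoff set at the mean of all screened compounds plus 3 SD, cut at about 10% in these data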;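 note: 0% = DMSO wells and 100% = sodium butyrate wells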
Wnt act: activators of Wnt/beta-catenin signaling | AID 743398 | Wnt/beta-catenin reporter cell assay, activator, plate reader | 1.2% of 300,000 active | activation, % at 9.35 µM; in the data active = activation above about 30%, passing the limit was not always enough; inconclusive = no clear call, values can overlap the other calls;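 note: 0% = neutral control wells and 100% = positive control wells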
esBAF inh: inhibitors of esBAF chromatin remodeling in mouse ES cells | Bmi1-luciferase knock-in reporter, 24 h; 100% = twice the neutral-well signal | reporter increase, % at 12.5 µM | 2% of 350,000 active | AID 602393; in the data active = activation above about 40%; inconclusive = no clear call, values can overlap the other calls;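 note: 0% = median of the plate's neutral control wells and 100% = double that signal; a rise in the Bmi1 reporter signal indicates esBAF inhibition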
* hit, by the source's call; ? = inconclusive; . = not tested or not shown. The list is not random: actives were taken first. Their share in the collection is about 4.2%.

SMILES | DAX1 inh | hcDAF-12 act | ssDAF-12 act | hgDAF12 agonist | Wnt act | esBAF inh
O=C(c1ccncc1)c1ccc(NC(=O)c2cccs2)cc1 | 0 | 1 | -2 | -2 | 3 | 29
Cc1cccc(C2Nc3ccccc3C(=O)N2c2ccccc2)n1 (stereo not given) | 0 | 1 | -1 | 2 | 0 | 2
C=CCn1c(O)c(N=Nc2ccccc2O)c2ccccc21 | 0 | 3 | -1 | 0 | 3 | -1
CC(=O)N1[C@@H]2c3ccc(C4=CCCCC4)c(=O)n3C[C@H]1[C@H](CO)[C@H]2C(=O)NC1CCC1 | . | . | . | . | . | -4
Cc1ccc(C(=O)Nc2nnc(-c3ccc(C(C)(C)C)cc3)s2)cc1 | 0 | 1 | -1 | 2 | . | 18
CCOC(=O)[C@]12CCCC=C1N(Cc1ccc(OC)cc1)C(=O)[C@@H]2CC(=O)N1CCN(C(=O)C2CC2)CC1 | -2 | -1 | 1.8* | -1 | . | .
COc1ccccc1CN1CN(S(=O)(=O)c2ccccc2)c2nc3ccccc3nc21 | 1 | 6.1* | -1 | 4 | 16 | .
COc1ccccc1-c1cc(C(=O)NCCc2ccccc2)no1 | 0 | 3 | -1 | 9 | 27 | 60*
Cc1ccc(CNC(=O)C2CC(c3cccc([N+](=O)[O-])c3)=NO2)cc1 (stereo not given) | 0 | -1 | -1 | -1 | 3 | 9
CC(Oc1ccc(Cl)cc1Cl)c1nc(-c2ccc(NC(=O)c3ccco3)cc2)no1 (stereo not given) | -1 | 0 | -1 | 8 | . | 50*
O=C(O)c1ccc(COc2ccc3c(c2)CCC3)cc1 | 2 | 0 | -2 | 3 | 33* | .
Cn1c(-c2ccc(F)cc2)cnc1SCC(=O)N1CCCCC1 | 2 | 3 | 0 | 12* | 35* | -9
Cc1noc(C)c1NC(=O)Nc1ccc2c(c1)C(=O)N([C@@H](C)CO)C[C@@H](C)[C@@H](CN(C)C(=O)Nc1ccccc1)O2 | . | . | . | . | . | 5
Cc1ccc2nc(-c3ccc(NC(=O)CN4CCN(C(=O)c5ccco5)CC4)cc3)sc2c1 | 1 | 0 | -1 | 3 | . | ?
Cc1ccccc1C(=O)Oc1ccccc1N1C(=O)C2CC=CCC2C1=O (stereo not given) | 1 | 1 | 0 | 2 | -5 | .
COc1ccc(OC(=O)Nc2ccccc2)cc1 | 3.9* | 3 | 0 | 6 | . | 14
COc1ccc(NC(=O)N2CCCCC2c2cccnc2)cc1 (stereo not given) | 1 | 5.6* | 0 | 11* | 2 | 17
O=C1C(c2c(O)[nH]c3ccccc23)=Nc2ccccc21 | 0 | 5 | 1.3* | 4 | 0 | 10
CCC(=O)N1C[C@@H](C)[C@@H](OC)CN(C)C(=O)c2cc(NC(=O)Nc3ccc(Cl)cc3)ccc2OC[C@@H]1C | . | . | . | . | . | 0
CN(C(=O)CSc1nc(-c2ccccc2)cs1)C1CCS(=O)(=O)C1 (stereo not given) | 0 | 2 | 0 | 1 | . | 8
O=C(NN=C1CCCC1)c1ccccc1O | 0 | 0 | 0 | 11* | -1 | 75*
C[C@H](CO)N1C[C@H](C)[C@H](CN(C)Cc2cccc(C(F)(F)F)c2)Oc2ncc(/C=C/c3ccccc3)cc2C1=O | . | . | . | . | . | 3
O=C(NN=C1CCCC1)c1ccccc1[N+](=O)[O-] | 0 | 0 | -1 | -2 | 1 | 9
O=C(NCc1ccccc1)c1cc2ccccc2o1 | 0 | 0 | -1 | 0 | . | 22
Cn1c(CNC(=O)CNS(=O)(=O)c2ccccc2)cc(=O)n(C)c1=O | 3.8* | 1 | -1 | 1 | 0 | .
SMILES | DAX1 inh | hcDAF-12 act | ssDAF-12 act | hgDAF12 agonist | Wnt act | esBAF inh
C[C@@H]1CN([C@H](C)CO)C(=O)Cc2cc(NS(=O)(=O)c3ccc(F)cc3)ccc2O[C@@H]1CN(C)S(=O)(=O)c1cccs1 | . | . | . | . | . | -1
COc1cccc(C(=O)NCC2CCN(C(=O)C(=O)c3cc4ccccc4o3)CC2)c1 | 1 | -2 | -1 | 0 | -4 | .
COC(=O)C1=C(NC(=O)c2ccc(C)c(C)c2)CCS1 | 0 | 6.1* | 0 | 4 | . | .
COc1ccc2nc(NNC(=O)C3COc4ccccc4O3)sc2c1 (stereo not given) | 0 | 6.2* | 1.3* | 6 | 26 | 11
C/C=C/c1cnc2c(c1)C(=O)N([C@@H](C)CO)C[C@H](C)[C@H](CN(C)C(=O)Nc1c(C)noc1C)O2 | . | . | . | . | . | 2
CCc1ccc(/C(C)=N/NC(=O)c2c[nH]c3ccccc23)s1 | 0 | 6.5* | 1.1* | 4 | 3 | 18
O=C(Nc1nc2cc3c(cc2s1)OCO3)c1ccc(N2C(=O)CCC2=O)cc1 | 0 | 0 | 1.4* | 1 | -2 | .
S=C(Nc1ccc2nsnc2c1)N1CCCC1 | 0 | 1 | 0 | 3 | 10 | 81*
CCN(Cc1cnn(C)c1)C(=O)c1cc(COc2cc(C)c(Cl)c(C)c2)on1 | 1 | -2 | -1 | 1 | 9 | 22
CO[C@@H]1CN(C)C(=O)c2ccc(NS(=O)(=O)c3cn(C)cn3)cc2OC[C@@H](C)N(Cc2cccc(F)c2)C[C@H]1C | . | . | . | . | . | 4
NC(=O)c1ccccc1NC(=O)/C=C/c1c(Cl)cccc1Cl | 2 | 0 | -1 | 9 | 28 | 33
CO[C@H]1CN(C)C(=O)c2cc(NC(=O)NC3CCCCC3)ccc2OC[C@H](C)N(C)C[C@@H]1C | . | . | . | . | . | 1
O=C(/C=C/c1ccco1)Nc1cccc(NC(=O)/C=C/c2ccco2)n1 | 3 | 6.4* | -1 | 11* | 9 | .
CCOC(=O)c1ccc2[nH]c(C)c(C)c2c1 | 2 | 1 | -1 | 7 | . | 59*
CN(C)CC(=O)N1[C@@H]2c3ccc(C4=CCCC4)c(=O)n3C[C@H]1[C@H](CO)[C@H]2C(=O)NCC1CCCCC1 | . | . | . | . | . | -2
CC(C)NC(=O)N(C)C[C@@H]1Oc2c(NS(=O)(=O)c3ccc(Cl)cc3)cccc2C(=O)N([C@H](C)CO)C[C@H]1C | . | . | . | . | . | -5
Cc1ccc(-c2cc(NC(=O)c3ccccc3[N+](=O)[O-])n[nH]2)cc1 | 0 | -1 | -1 | 1 | 8 | 7
CC(C)c1cn(CC[C@@H]2CC[C@@H](NC(=O)C3CCCCC3)[C@H](CO)O2)nn1 | . | . | . | . | . | 2
CCc1ccc(C(=O)CCC(=O)Nc2ccc(OC)c(S(=O)(=O)N3CCCCC3)c2)cc1 | -1 | -1 | -1 | -3 | 56* | 8
O=c1cc(-c2ccc(C(F)(F)F)cc2)oc2ccccc12 | 0 | -1 | -1 | 1 | 2 | 14
O=C(c1cc(COc2ccc3c(c2)CCCC3)on1)N1CCCC1 | 4.0* | 4 | 1 | 10 | 1 | 68*
COc1ccc(O)c(C(=O)c2cnc3nc4ccccc4n3c2)c1 | 0 | 6.1* | 0 | 2 | . | .
CC(=O)c1cccc(NC(=O)c2cc(-c3ccncc3)nc3ccccc23)c1 | -2 | 0 | -1 | -1 | -8 | 0
